Results filed as inconclusive are left out. The source made the active and inactive calls. Unless noted, the call rests on the fitted dose curve; in most records, active means well fitted curve in the direction sought with a large enough effect in the repeat runs; inconclusive means weak or mixed curves; inactive means no such curve, though single readings can be large; an effect the other way counts as inactive or inconclusive.
How the values were obtained:
[1] = qHTS assay to identify small molecule agonists of the estrogen receptor alpha (ER-alpha) signaling pathway in the presence of an antagonist - cell viability counter screen (AID 1259386); details: VM7Luc4E2 viability, CellTiter-Fluor fluorescence, 22 h; series mostly up to 92.4 µM;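 further: cells exposed to compounds for 22 h at 37 °C before the viability read; nearly all actives have a fitted effect of over 30% in size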; further: potency means the concentration at half of the fitted maximal effect
In short: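 Read-out: CellTiter-Fluor fluorescence after 1hr reagent incubation, measured in the same wells as the luciferase readout. VM7Luc4E2 cells were exposed to 15 compound concentrations with 10.0nM ICI-182,780 for 22hr at 37C.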

[2] = target: Progesterone receptor (Homo sapiens) (UniProt P06401); assay: qHTS assay to identify small molecule agonists of the progesterone receptor (PR) signaling pathway (AID 1346784; calls by dose curve; further: nearly all actives have a fitted effect of over 30% in size; further: potency means the concentration at half of the fitted maximal effect; on activation: on the % scale 0 is the no-effect control and ±100 the full control effect); details: PR-UAS-bla HEK293T, beta-lactamase FRET ratio, 16 h; series mostly up to 92.4 µM
Progesterone receptor (Homo sapiens), sequence (P06401 whole entry, looked up): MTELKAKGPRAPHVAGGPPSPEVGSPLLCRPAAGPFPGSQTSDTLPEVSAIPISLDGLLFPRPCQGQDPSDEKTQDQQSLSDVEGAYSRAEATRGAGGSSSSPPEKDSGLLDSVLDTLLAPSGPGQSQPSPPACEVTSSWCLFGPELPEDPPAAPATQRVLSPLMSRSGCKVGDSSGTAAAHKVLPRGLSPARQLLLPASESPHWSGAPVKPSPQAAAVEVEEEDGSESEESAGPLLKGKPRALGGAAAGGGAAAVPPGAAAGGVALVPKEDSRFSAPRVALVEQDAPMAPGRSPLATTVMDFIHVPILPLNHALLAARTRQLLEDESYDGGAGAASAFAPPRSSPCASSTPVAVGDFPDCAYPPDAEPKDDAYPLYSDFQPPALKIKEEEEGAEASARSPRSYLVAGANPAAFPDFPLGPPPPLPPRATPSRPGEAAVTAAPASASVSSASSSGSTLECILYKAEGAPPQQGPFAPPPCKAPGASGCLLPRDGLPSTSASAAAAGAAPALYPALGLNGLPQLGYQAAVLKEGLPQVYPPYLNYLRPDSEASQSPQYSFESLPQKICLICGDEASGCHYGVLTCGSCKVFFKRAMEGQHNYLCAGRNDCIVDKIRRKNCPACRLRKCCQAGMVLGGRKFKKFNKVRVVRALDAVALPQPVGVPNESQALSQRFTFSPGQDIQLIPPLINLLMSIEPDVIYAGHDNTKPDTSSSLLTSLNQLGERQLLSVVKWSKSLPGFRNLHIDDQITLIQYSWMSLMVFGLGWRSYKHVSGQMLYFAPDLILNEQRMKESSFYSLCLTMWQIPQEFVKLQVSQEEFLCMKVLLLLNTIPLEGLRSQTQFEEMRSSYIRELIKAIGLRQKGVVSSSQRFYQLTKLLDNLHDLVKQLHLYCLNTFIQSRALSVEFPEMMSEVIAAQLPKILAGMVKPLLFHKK
In short: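 Compounds were tested for PR agonism in HEK 293T cells bearing a beta-lactamase gene under UAS control. Treatment lasted 16 hr at 37C; signal came from fluorescence of a FRET substrate.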

[3] = qHTS assay to identify small molecule antagonists of the TGF-beta/Smad signaling pathway - cell viability counter screen (AID 1346824); details: SBE-bla HEK293T viability, CellTiter-Glo luminescence; series mostly up to 76.8 µM; further: on the % scale 0 is the no-effect control and ±100 the full control effect; nearly all actives have a fitted effect of over 50% in size
In short: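 SBE-bla HEK 293T cells were plated overnight at 37 C, then given compounds in DMSO plus TGF-beta1 (added as 0.25 ng/mL solution) for 5 hr. After the bla read, CellTiter-Glo was added to the same wells and luminescence read after 30 min at room temperature.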

[4] = qHTS assay to identify small molecule agonists of the TGF-beta/Smad signaling pathway - cell viability counter screen (AID 1346829); details: SBE-bla HEK293T viability, CellTiter-Glo luminescence, 5 h; series mostly up to 76.8 µM; further: top concentration of the series differs between compounds; on the % scale 0 is the no-effect control and ±100 the full control effect; nearly all actives have a fitted effect of over 45% in size
In short: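 After overnight seating at 37 C and 5% CO2, reporter cells got compounds for 5 hr and FRET substrate for 2 hr; cell viability then came from CellTiter-Glo luminescence.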

[5] = qHTS assay to identify small molecule agonists of the TGF-beta/Smad signaling pathway (AID 1346859; active means well fitted activation curve with a large enough effect in the signal ratio in the repeat runs, not every such curve was filed as active; the % refers to the signal ratio; further: on the % scale 0 is the no-effect control and ±100 the full control effect); details: SBE-bla HEK293T, TGF-beta/Smad beta-lactamase reporter, 5 h; series mostly up to 76.8 µM
In short: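 Each well held 4,000 SBE-bla HEK 293T cells incubated overnight before compound addition; 5 hr later the cleavable FRET substrate went on for 2 hr at room temperature, and fluorescence was read at two emissions.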

[6] = target: Thyrotropin-releasing hormone receptor (Homo sapiens) (UniProt P34981); assay: qHTS assay to identify small molecule antagonists of the thyrotropin-releasing hormone receptor (TRHR) signaling pathway (AID 1346877; active means well fitted inhibition curve with a large enough effect in the repeat runs, not every such curve was filed as active; further: on the % scale 0 is the no-effect control and ±100 the full control effect); details: TRHR-HEK293, TRH-induced calcium fluorescence, antagonist mode; series mostly up to 51.3 µM
Thyrotropin-releasing hormone receptor (Homo sapiens), sequence (P34981 whole entry, looked up): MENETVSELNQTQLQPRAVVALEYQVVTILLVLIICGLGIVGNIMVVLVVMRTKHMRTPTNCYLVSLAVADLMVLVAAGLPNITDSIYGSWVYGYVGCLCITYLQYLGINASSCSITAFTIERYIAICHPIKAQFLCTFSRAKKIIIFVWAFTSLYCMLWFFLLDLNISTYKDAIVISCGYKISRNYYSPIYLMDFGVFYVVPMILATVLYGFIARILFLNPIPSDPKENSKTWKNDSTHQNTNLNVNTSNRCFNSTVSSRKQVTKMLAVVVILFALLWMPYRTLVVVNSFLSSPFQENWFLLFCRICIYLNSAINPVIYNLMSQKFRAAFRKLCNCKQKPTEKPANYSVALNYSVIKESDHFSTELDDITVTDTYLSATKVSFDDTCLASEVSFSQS
In short: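 HEK293/TRHR cells, 18 h, 37 °C; Ca2+ dye 2 h; cpd 5 min RT; TRH 1 nM final; fluorescence read 3 min, 1 s intervals; 15 concs, triplicate.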

[7] = target: Thyrotropin-releasing hormone receptor (Homo sapiens) (UniProt P34981); assay: qHTS assay to identify small molecule agonists of the thyrotropin-releasing hormone receptor (TRHR) signaling pathway (AID 1346891; calls by dose curve; further: on the % scale 0 is the no-effect control and ±100 the full control effect); details: TRHR-HEK293 calcium fluorescence, agonist mode; series mostly up to 57.6 µM
In short: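 Screening of agonists relied on calcium signalling in HEK293 cells expressing human TRHR: dye loading 2 h at 37 °C preceded compound addition and a 3-min fluorescence time course.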

[8] = Human pregnane X receptor (PXR) small molecule agonists, qHTS cell viability counter screen (AID 1346977); details: PXR-Luc HepG2 viability, CellTiter-Fluor, 24 h; series mostly up to 92.4 µM; further: on the % scale 0 is the no-effect control and ±100 the full control effect; nearly all actives have a fitted effect of over 50% in size
In short: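 Tox21 qHTS format; PXR-Luc HepG2, 2,000/well, charcoal-stripped FBS 5%. Cpd exposure 24hr. Read: CellTiter-Fluor fluorescence, multiplexed with luciferase.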

[9] = Caspase-3/7 induction in HepG2 cells by small molecules, qHTS assay (AID 1346978); details: HepG2 caspase-3/7 activation, Caspase-Glo luminescence, 17 h; series mostly up to 92.4 µM; further: nearly all actives have a fitted effect of over 15% in size; further: potency means the concentration at half of the fitted maximal effect
In short: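 Wild-type HepG2 cells (2,000/well) were settled 5 h at 37 C, 5% CO2, then exposed to compounds in DMSO for 17 h. Caspase-3/7 activity was read by luminescence 30 min after adding Caspase-Glo 3/7 reagent at room temperature.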

[10] = Caspase-3/7 induction in CHO-K1 cells by small molecules, qHTS cell viability counter screen (AID 1346979); details: CellTiter-Fluor fluorescence, 17 h; series mostly up to 92.4 µM; further: nearly all actives have a fitted effect of over 35% in size; further: potency means the concentration at half of the fitted maximal effect
In short: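 CellTiter-Fluor viability check, qHTS format: wild-type CHO-K1, 16hr compound treatment, 1hr reagent incubation, fluorescence read.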

[11] = Caspase-3/7 induction in CHO-K1 cells by small molecules, qHTS assay (AID 1346980); details: CHO-K1 caspase-3/7 induction, Caspase-Glo luminescence, 17 h; series mostly up to 92.4 µM; further: on the % scale 0 is the no-effect control and ±100 the full control effect; nearly all actives have a fitted effect of over 15% in size
In short: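 Wild-type cells were seeded at 1,500 per well and settled 5 hr at 37 C, 5% CO2, then exposed to DMSO-dissolved compounds for 17 hr. Caspase-Glo 3/7 reagent was added, and luminescence was read after 30min at room temperature.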

[12] = Caspase-3/7 induction in HepG2 cells by small molecules, qHTS cell viability counter screen (AID 1346981); details: CellTiter-Fluor fluorescence, 17 h; series mostly up to 92.4 µM; further: on the % scale 0 is the no-effect control and ±100 the full control effect; nearly all actives have a fitted effect of over 30% in size
In short: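 Fluorescence read-out of live-cell protease activity (CellTiter-Fluor) after 1 hr with reagent. This was measured in the same wells as the caspase-3/7 luminescence, on HepG2 cells exposed to DMSO-dissolved compounds for 16 hr at 37 C.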

[13] = target: Acetylcholinesterase (Homo sapiens) (UniProt P22303); assay: Acetylcholinesterase (AChE) small molecule antagonists: colormetric cell-based qHTS assay (AID 1347395; calls by dose curve; further: nearly all actives have a fitted effect of over 30% in size; further: potency means the concentration at half of the fitted maximal effect); details: SH-SY5Y cells AChE activity, colorimetric (Ellman); series mostly up to 115 µM
Acetylcholinesterase (Homo sapiens), sequence (P22303 whole entry, looked up): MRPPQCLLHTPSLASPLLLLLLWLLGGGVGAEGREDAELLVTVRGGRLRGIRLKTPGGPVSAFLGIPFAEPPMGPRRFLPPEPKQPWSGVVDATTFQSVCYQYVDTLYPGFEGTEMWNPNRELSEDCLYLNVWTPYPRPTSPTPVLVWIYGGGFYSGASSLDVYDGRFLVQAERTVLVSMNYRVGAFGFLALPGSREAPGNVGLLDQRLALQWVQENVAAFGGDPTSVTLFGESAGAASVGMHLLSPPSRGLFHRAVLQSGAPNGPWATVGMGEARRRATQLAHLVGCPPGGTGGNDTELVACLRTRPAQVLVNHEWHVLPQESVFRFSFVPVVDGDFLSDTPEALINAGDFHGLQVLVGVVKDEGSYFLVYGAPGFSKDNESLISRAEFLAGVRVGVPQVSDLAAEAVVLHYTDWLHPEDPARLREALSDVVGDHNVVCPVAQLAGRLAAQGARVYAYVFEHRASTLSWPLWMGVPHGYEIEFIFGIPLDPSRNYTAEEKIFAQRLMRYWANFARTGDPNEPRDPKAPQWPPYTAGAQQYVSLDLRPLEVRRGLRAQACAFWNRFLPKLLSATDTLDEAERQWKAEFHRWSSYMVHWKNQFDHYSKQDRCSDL
In short: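 AChE inhibition read colorimetrically via DTNB–thiocholine in SH-SY5Y cells. Compound 30 min, substrate 90 min, both 37 C.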

[14] = target: Nuclear receptor subfamily 1 group I member 2 (Homo sapiens) (UniProt O75469); assay: Human pregnane X receptor (PXR) small molecule agonists, qHTS assay (AID 1346982); details: PXR-Luc HepG2, CYP3A4 luciferase reporter, 24 h; series mostly up to 92.4 µM; further: nearly all actives have a fitted effect of over 35% in size; further: potency means the concentration at half of the fitted maximal effect
Nuclear receptor subfamily 1 group I member 2 (Homo sapiens), sequence (O75469 whole entry, looked up): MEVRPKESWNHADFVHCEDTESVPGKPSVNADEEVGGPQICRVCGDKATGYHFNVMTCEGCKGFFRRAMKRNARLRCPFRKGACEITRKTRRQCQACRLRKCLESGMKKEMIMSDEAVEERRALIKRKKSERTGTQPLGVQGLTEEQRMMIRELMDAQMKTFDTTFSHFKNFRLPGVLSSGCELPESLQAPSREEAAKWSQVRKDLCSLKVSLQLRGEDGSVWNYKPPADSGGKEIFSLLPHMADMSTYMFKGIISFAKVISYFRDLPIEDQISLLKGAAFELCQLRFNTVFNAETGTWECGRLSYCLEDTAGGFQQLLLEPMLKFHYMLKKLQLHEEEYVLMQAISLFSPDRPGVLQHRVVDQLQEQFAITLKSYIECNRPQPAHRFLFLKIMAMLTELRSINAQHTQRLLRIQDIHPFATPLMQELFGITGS
In short: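 HepG2 PXR-Luc reporter line, 5% charcoal-stripped FBS; 5 hr pre-incubation, compound (DMSO) 24 hr at 37 C/5% CO2; ONE-Glo 30 min RT; luminescence read-out.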

[15] = qHTS assay to identify small molecule antagonists of the progesterone receptor (PR) signaling pathway - cell viability counter screen (AID 1346798); details: PR-UAS-bla HEK293T viability, CellTiter-Glo luminescence, 16 h; series mostly up to 92.4 µM; further: nearly all actives have a fitted effect of over 50% in size; further: potency means the concentration at half of the fitted maximal effect
In short: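 Following a 4 hr attachment, PR-UAS-bla HEK293T cells in charcoal-stripped FBS medium were exposed to compounds with R5020 for 16 hr; CellTiter-Glo was added and luminescence read after 30 min at room temperature.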

[16] = qHTS assay to identify small molecule agonists of the progesterone receptor (PR) signaling pathway - cell viability counter screen (AID 1346799; calls by dose curve; further: nearly all actives have a fitted effect of over 45% in size; further: potency means the concentration at half of the fitted maximal effect); details: PR-UAS-bla HEK293T viability, CellTiter-Glo luminescence, 16 h; series mostly up to 92.4 µM
In short: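 Here, 3,000 PR-UAS-bla HEK293T cells per well were treated with compounds for 16 hr after a 6 hr preincubation at 37C and 5% CO2; cell viability is the CellTiter-Glo luminescence signal.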

[17] = target: Nuclear receptor subfamily 1 group I member 2 (Rattus norvegicus) (UniProt Q9R1A7); assay: Rat pregnane X receptor (rPXR) activation by small molecules, qHTS assay (AID 1346983); details: rPXR luciferase reporter cells, One-Glo luminescence, 24 h; max activation: hits give high values; further: on the % scale 0 is the no-effect control and ±100 the full control effect; nearly all actives have a fitted effect of over 20% in size
Nuclear receptor subfamily 1 group I member 2 (Rattus norvegicus), sequence (Q9R1A7 whole entry, looked up): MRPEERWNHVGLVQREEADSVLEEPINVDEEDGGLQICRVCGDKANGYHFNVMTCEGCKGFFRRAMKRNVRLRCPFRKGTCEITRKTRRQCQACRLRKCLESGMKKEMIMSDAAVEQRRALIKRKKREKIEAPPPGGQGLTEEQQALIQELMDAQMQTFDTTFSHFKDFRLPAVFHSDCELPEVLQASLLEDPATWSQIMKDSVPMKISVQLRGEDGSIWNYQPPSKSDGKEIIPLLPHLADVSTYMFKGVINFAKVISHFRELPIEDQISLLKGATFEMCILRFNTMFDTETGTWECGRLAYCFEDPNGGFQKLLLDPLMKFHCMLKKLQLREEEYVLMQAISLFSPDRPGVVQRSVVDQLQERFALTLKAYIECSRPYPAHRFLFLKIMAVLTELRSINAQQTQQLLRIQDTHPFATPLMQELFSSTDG
In short: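 Cell-based rPXR luciferase reporter assay, 2,000 cells per well, rested 5hr at 37 C before compound addition in DMSO, then 24 hr at 37 C. One-Glo reagent was added and luminescence read after 30 min at room temperature.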

[18] = target: Progesterone receptor (Homo sapiens) (UniProt P06401); assay: qHTS assay to identify small molecule antagonists of the progesterone receptor (PR) signaling pathway (AID 1346795; active means well fitted inhibition curve with a large enough effect in the signal ratio in the repeat runs, not every such curve was filed as active; the % refers to the signal ratio; further: potency means the concentration at half of the fitted maximal effect); details: PR-UAS-bla HEK293T, beta-lactamase FRET ratio, 16 h; series mostly up to 92.4 µM
In short: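 In HEK293T cells bearing the PR-UAS-bla reporter, compound effects on promegestone-driven (1 nM) beta-lactamase expression are assessed after 16 hr using a fluorescent FRET substrate incubated 2 hr at room temperature.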

O.O.O.O=C([O-])[C@H]([O-])[C@@H]([O-])C(=O)[O-].O=C([O-])[C@H]([O-])[C@@H]([O-])C(=O)[O-].[K+].[K+].[Sb+3].[Sb+3]
active: Potency [1] 54.8 µM | Potency [10] 17.3 µM
inactive: Potency [2] | Potency [3] | Potency [4] | outcome [5] | Potency [6] | Potency [7] | Potency [8] | Potency [9] | Potency [11] | Potency [12] | Potency [13]

CSSC
inactive: Potency [1] | Potency [2] | Potency [3] | Potency [4] | outcome [5] | Potency [6] | Potency [7] | Potency [8] | Potency [10] | Potency [11] | Potency [12] | Potency [13]
active: Potency [9] 24.6 µM

CNC(=O)O/N=C(\C)C(C)S(C)(=O)=O (centres undefined)
active: Potency [13] 355 µM
inactive: Potency [1] | Potency [2] | Potency [3] | Potency [4] | outcome [5] | Potency [8] | Potency [9] | Potency [10] | Potency [11] | Potency [12]

CCO/N=C(\CC)C1=C(O)CC(c2c(C)cc(C)cc2C)CC1=O (centres undefined)
active: Potency [14] 30.6 µM
inactive: Potency [1] | Potency [2] | Potency [3] | Potency [4] | outcome [5] | Potency [8] | Potency [9] | Potency [11] | Potency [12] | Potency [13]

C[C@]12CC[C@H]3[C@@H](CCC4=CC(=O)CC[C@@H]43)[C@@H]1CC[C@@H]2OC(=O)CCc1ccco1
active: Potency [2] 0.841 µM
inactive: Potency [1] | Potency [15] | Potency [3] | Potency [4] | outcome [5] | Potency [6] | Potency [7] | Potency [8] | Potency [13]

O=C(NC(=O)c1ccccc1Cl)Nc1ccc(OC(F)(F)F)cc1
inactive: Potency [1] | Potency [2] | Potency [3] | Potency [4] | outcome [5] | Potency [8] | Potency [9] | Potency [10] | Potency [11] | Potency [12] | Potency [13]

CC(C)Br
inactive: Potency [1] | Potency [2] | Potency [16] | Potency [3] | Potency [4] | outcome [5] | Potency [6] | Potency [7] | Potency [8] | Potency [9] | Potency [10] | Potency [11] | Potency [12] | Potency [14] | Potency [13]

CC1CCCC1
inactive: Potency [1] | Potency [15] | Potency [16] | Potency [3] | Potency [4] | Potency [6] | Potency [7] | Potency [8] | Potency [10] | Potency [11] | Potency [12] | Potency [14] | Potency [13]
active: Potency [2] 53.6 µM

Cc1c([N+](=O)[O-])cc2c(c1[N+](=O)[O-])C(C)(C)CC2(C)C
active: Potency [14] 54.5 µM
inactive: Potency [1] | Potency [2] | Potency [15] | Potency [16] | Potency [4] | outcome [5] | Potency [6] | Potency [7] | Potency [8] | Potency [9] | Potency [10] | Potency [11] | Potency [12] | Potency [13]

Oc1ccc2[nH]cc(CCCCN3CC=C(c4ccccc4)CC3)c2c1
inactive: Potency [1] | Potency [2] | Potency [15] | Potency [16] | Potency [3] | Potency [4] | outcome [5] | Potency [9] | Potency [11] | max activation [17] 4.09%

CC(C)c1c(CN(C)C(C)Cc2ccccc2)n(C)n(-c2ccccc2)c1=O (centres undefined)
inactive: Potency [1] | Potency [2] | Potency [3] | Potency [4] | Potency [6] | Potency [7] | Potency [8] | Potency [9] | Potency [10] | Potency [11] | Potency [12] | max activation [17] 8.57%

C[C@]12Cc3cn[nH]c3C[C@@H]1CC[C@@H]1[C@@H]2CC[C@@]2(C)[C@H]1CC[C@]2(C)O
active: Potency [18] 0.119 µM | Potency [15] 18.8 µM | Potency [16] 18.8 µM | Potency [14] 9.44 µM
inactive: Potency [1] | Potency [3] | Potency [4] | outcome [5] | Potency [7] | Potency [11] | Potency [13]

CN(C)CCc1c[nH]c2ccccc12
inactive: Potency [1] | Potency [2] | Potency [3] | Potency [4] | outcome [5] | Potency [6] | Potency [7] | Potency [10] | Potency [12] | Potency [14] | Potency [13]

CCCCC(CC)COC(=O)c1ccccc1C(=O)OCC(CC)CCCC (centres undefined)
active: Potency [2] 43.3 µM | Potency [14] 6.86 µM
inactive: Potency [1] | Potency [3] | Potency [4] | Potency [6] | Potency [7] | Potency [8] | Potency [9] | Potency [10] | Potency [13]

COP(=S)(NC(C)C)Oc1ccc(C)cc1[N+](=O)[O-] (centres undefined)
inactive: Potency [1] | Potency [2] | Potency [15] | Potency [3] | Potency [4] | outcome [5] | Potency [6] | Potency [7] | Potency [9] | Potency [10] | Potency [11] | Potency [12] | Potency [13]
active: Potency [14] 30.6 µM

CCOP(=O)(Sc1ccccc1)Sc1ccccc1
active: Potency [14] 34.4 µM | Potency [13] 3.99 µM
inactive: Potency [1] | Potency [2] | Potency [15] | Potency [16] | Potency [3] | Potency [4] | outcome [5] | Potency [9] | Potency [11] | Potency [12]
